The campaign covered roughly 2,100 compounds. About 480 (23%) were called active. Roughly 5% stayed inconclusive and do not appear here.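 The calls were made as follows: active = fitted curve reaches 40% activation at or below the top valid concentration, in every replicate test; inconclusive = replicate tests disagree on the call; inactive = the rest, including activity in the opposite direction.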 Only a sample is shown. Potency and affinity values are given separately.
assay: PGC1a acetylation increase, cellular AlphaLISA – cell-based, cherry-picked samples, set 6, dose response (AID 720513); details: U2OS PGC1a acetylation AlphaLISA, overnight, 0 = neutral, -100 = inhibitor control; series mostly up to 19.5 µM; activation (acetylation increase): at the top concentration;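 also: cells made to overexpress flag tagged PGC1a plus GCN5 acetyltransferase by viral infection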

Activation (acetylation increase), inactive:
C[C@@H]1CN([C@@H](C)CO)C(=O)CCCn2cc(nn2)CO[C@H]1CN(C)Cc1ccc2c(c1)OCO2 9.96% [at 21 µM], O=C(C[C@@H]1C=C[C@@H](NC(=O)CN2CCOCC2)[C@H](CO)O1)NC1CCCCC1 5.29%, CSc1nc(SC)c2c3c(oc2n1)COC(C)(C)C3 18.7%, COCC#Cc1ccc2c(c1)O[C@H](CN(C)C(=O)CN(C)C)[C@@H](C)CN([C@@H](C)CO)S2(=O)=O 1.49%, CCC(=O)N1CCc2cc(OC)c(OC)cc2C1COc1ccc(C(=O)OC)cc1 (stereo not drawn) 28.5%, CCC(=O)N(C)C[C@@H]1Oc2ncc(C#CCc3ccccc3)cc2C(=O)N([C@H](C)CO)C[C@@H]1C -52.8%, C[C@@H]1CN([C@H](C)CO)C(=O)c2cccc(NC(=O)c3nc4ccccc4s3)c2O[C@@H]1CN(C)CC1CCCCC1 -33.2%, C[C@H]1CN([C@@H](C)CO)C(=O)c2cccc(NC(=O)c3nc4ccccc4s3)c2O[C@H]1CN(C)Cc1ccc(C(=O)Nc2ccccc2N)cc1 60.2%, CN(c1ccccc1)S(=O)(=O)c1ccc(Cl)nc1 -0.798%, O=C(/C=C/c1ccccc1)CC(O)(c1ccccc1)C(F)(F)F (stereo not drawn) 27.6% [at 10 µM], CCN(CC)S(=O)(=O)c1ccc(C(=O)N(c2ccccc2)C2C=CS(=O)(=O)C2)cc1 (stereo not drawn) -8.54%, CNC[C@@H](CC1CCCCC1)NC[C@H](CC(C)C)NCCc1cccc(C(F)(F)F)c1 -101%, Cc1cc(NS(=O)(=O)c2ccc(NC(=O)COc3c(C)cc(Br)cc3C)cc2)no1 19.4%, CCN(CC(=O)NCc1ccc(Cl)cc1)C(=O)CSCC(=O)Nc1ccc(C)cc1 -34%, Cc1nnc2sc(-c3ccc(NC(=O)c4ccc(-c5ccc(Cl)cc5Cl)o4)cc3)nn12 -15.2%, CCC(=O)NCc1c(C)c(C)n(Cc2ccccc2)c1-n1cccc1 14.2%, Cc1ccc(S(=O)(=O)OCCC2=CC(=O)CCN2Cc2ccccc2)cc1 -13.4%, Cc1ccc(S(=O)(=O)N2CCCCC2C(=O)O)cc1 (stereo not drawn) -66.4%, COc1ccc(S(=O)(=O)N2CCCCN3[C@@H](CO)[C@@H](c4ccc(C5=CCCCC5)cc4)[C@@H]3C2)cc1 16.8%, CN(C)CC(=O)N[C@H]1CC[C@H](CCNC(=O)Nc2ccc(Cl)cc2)O[C@H]1CO 0.988%, CCOC(=O)N1CCN(C(=O)c2cc(S(=O)(=O)N3CCCC3)cn2C)CC1 14.9%, CCCc1nnc(NC(=O)CN2CCOCC2)s1 -3.15%, CNC[C@@H]1Oc2cc(C#CCC3CCCC3)ccc2S(=O)(=O)N([C@H](C)CO)C[C@H]1C -9.01%, O=C(N/N=C/C=C\c1ccccc1[N+](=O)[O-])c1cccnc1 11%, COc1ccc(-c2noc(CCC(=O)N3CCN(c4cccc(C)c4C)CC3)n2)cc1 16.8%, COc1ccc(COc2cc(-c3cccc(OC)c3)nc3ccc(NC(=O)c4cccnc4)cc23)cc1 12%, CC(=O)N1N=C(c2ccco2)CC1c1ccco1 (stereo not drawn) -18.8%, CCC1SC2=NC(C)=C(C(=O)OC)C(c3cccs3)N2C1=O (stereo not drawn) 9.25%, COc1ccc(S(=O)(=O)N[C@@H]2CC[C@H](CCNC(=O)c3ccccc3F)O[C@H]2CO)cc1 16.6%, O=c1c(Cl)c(Cl)cnn1Cc1nnc(-c2ccc(Cl)cc2)o1 -89.1%, CCC(=O)N(C)C[C@@H]1Oc2cc(C#Cc3cccnc3)ccc2S(=O)(=O)N([C@H](C)CO)C[C@H]1C -30.7%, C=CCc1ccc(OCCCCNC(C)CC)c(OC)c1 (stereo not drawn) 1.82%, O=C1CN(C(=O)Cn2ncc(Cl)c(Cl)c2=O)c2ccccc2N1 -101%, CSCC(O)Cn1[nH]c(=O)c2cc(Cl)c(Cl)cc2c1=O (stereo not drawn) -20.6%, Cc1cc(S(=O)(=O)NC(C)C)ccc1OCC(=O)Nc1ccc2c(c1)OCCO2 6.52%, O=C(/C=C/c1ccccc1)CC(O)(c1ccccc1)C(F)(F)C(F)F (stereo not drawn) -99.5%, Cc1ccc(C2CC2c2n[nH]c(=S)n2-c2ccc(Cl)cc2)cc1 (stereo not drawn) 4.31%, CCCNC(=O)c1nnsc1S(=O)c1ccc(Cl)cc1 (stereo not drawn) -98.5%, O=C(Nc1ccccc1)c1nnsc1S(=O)c1ccc(Cl)cc1 (stereo not drawn) -86.1%, Cc1ccc(-n2nc3ccc(N)cc3n2)cc1 31%, CCC(=O)N(C)C[C@@H]1Oc2ncc(-c3ccc(C(=O)N(C)C)cc3)cc2C(=O)N([C@H](C)CO)C[C@@H]1C -3.52%, COc1ccc(OCC(=O)NNC(=O)c2c(-c3ccccc3Cl)noc2C)cc1 -14.9%, CSc1n[nH]c(NC(=O)c2c(-c3c(Cl)cccc3Cl)noc2C)n1 -24%, O=C(O)COc1ccc(/C=C2/SC(=S)N(Cc3ccccc3)C2=O)cc1 14.2%, CNC[C@@H](Cc1ccccc1)NC[C@@H](CC1CCCCC1)NCCCc1ccccc1 -100%, CCOC(=O)C1CCN(Cc2ccc(O)c3ncccc23)CC1 0.639%, Cc1cccc(NS(=O)(=O)c2cccc(C(=O)NCC(c3ccco3)N3CCCCC3)c2)c1 (stereo not drawn) -13%, COc1ccc(C(=O)C(CN2CCCC2)c2ccccc2)cc1 (stereo not drawn) -87%, CC(C)c1ccc(S(=O)(=O)N(C)C2(C)CCS(=O)(=O)C2)cc1 (stereo not drawn) 35.8% [at 10 µM], CN(C)S(=O)(=O)N1CCC(Cc2ccccc2)CC1 -4.72%, CCCOc1cccc(C(=O)Nc2cc(NC(=O)c3ccco3)ccc2OC)c1 29.9%, CCCCNC(=O)c1ccc(CS(=O)(=O)c2ccccc2OC)o1 7.67%, O=C(Nc1ccc(F)cc1)N1CC(=O)N2[C@@H](CO)[C@@H](c3ccc(-c4ccccc4)cc3)[C@@H]2C1 26.6%, COc1ccc(-c2ccc(OC)cc2C(=O)O)cc1 14.8% [at 10 µM], CC(C)c1ccc(CNc2ccc([N+](=O)[O-])cn2)cc1 34.8%, Cc1nc(NCCc2ccccc2)c2nnn(Cc3ccccc3Cl)c2n1 -5.82%, CSc1ncccc1C(=O)N1CCN(C(=O)c2ccccc2)CC1 4.96%, O=C(NC1CCCCCCC1O)c1ccccc1 (stereo not drawn) -13.7%, CO[C@@H]1CN(C)C(=O)c2cc(NC(C)=O)ccc2OC[C@@H](C)N(Cc2ccccc2C(=O)O)C[C@@H]1C -27.9%, Cc1cc(SCC(=O)NC(=O)NCc2ccco2)nc2ccccc12 23.1%, C=CCn1c(SCC(=O)NCc2ccccc2)nnc1-c1ccccc1O 20.6%, COc1ccc(OC)c(Nc2ccc(C(=O)O)cc2[N+](=O)[O-])c1 5.16% [at 10 µM], COc1ccccc1/C=C/c1nc2ccc(OC(C)=O)cc2c(=O)o1 11.5%

From PubChem BioAssay AID720513 (Broad Institute, 2013)
